Experimental data as given in ChEMBL document CHEMBL3988442, “University of Dundee, Small-Polar-MMV Screening Library” (2021).
Screen size: about 48,000 compounds; about 13,000 (27%) showed an effect of 50% or more. Some of the results follow.

Each compound was assayed on Wolbachia pipientis (assay: Anti-Wolbachia Cell-Based Screen). Conditions: 5 µM.
Assay type: functional
Set-up: scale not given: in the data most compounds retested in dose-response had high values

| SMILES | Percent Effect [%] |
| --- | --- |
| CN(C)S(=O)(=O)c1ccc(CN2CCCC2CO)o1 (stereo unspecified) | -8.26 |
| Cc1nc(-c2ccc(CC(=O)N3CCN(C(=O)C(C)C)CC3)cc2)cs1 | -9.711 |
| CN(CCc1ccccc1)c1cnn(C)c(=O)c1Br | 67.25 |
| CN(C)c1cncc(C2CCN(C(=O)CO)CC2)n1 | -8.172 |
| CC(CCc1ccc(O)cc1)NC1CCN(S(C)(=O)=O)CC1 (stereo unspecified) | 7.002 |
| O=C(COc1ccccc1)NS(=O)(=O)Cc1ccccc1 | 9 |
| CO[C@H]1CC[C@H]2[C@H]1OCCN2C(=O)c1ccc(C)nc1 | 6.779 |
| CN(C)CCn1ccnc1C1CCN(C(=O)CCc2cccnc2)CC1 | -5.205 |
| Cc1ccc(F)cc1S(=O)(=O)NCc1[nH]ncc1Br | -6.756 |
| CCn1nnc(NCc2cc(Cl)cc(Cl)c2OC)n1 | 112 |
| CC(C)N1CCn2c(nc3cc(C(N)=O)ccc32)C1 | 42.97 |
| O=C(N1CCCC1)N1CC[C@H]2OCC[C@@]2(COc2ncccc2F)C1.O=C(O)C(F)(F)F | -10.69 |
| Clc1cccc(Cl)c1CN(CCCN1CCOCC1)Cc1cccnc1 | 149.3 |
| O=C(NCCN1CCOCC1)c1ccc(-c2ccccc2)[nH]c1=O | -12.34 |
| COc1cc(CCNC(=O)NCCC2CCCO2)ccc1C (stereo unspecified) | -11.71 |
| CC(C)NC(=O)N(Cc1cc(O)nc2ccccc12)C(C)C | 134.4 |
| CCc1cnc(N)nc1NCc1ccc(OC)cc1OC | -6.529 |
| COCC(=O)N1CC[C@@H]2O[C@@H](COCC3CCOCC3)CC[C@@H]21 | -13.21 |
| CC(NC(=O)COCC(F)(F)F)c1nnc2n1CCCCC2 (stereo unspecified) | 88.58 |
| CC(=O)Oc1ccnc(C(F)(F)F)c1C(C)=O | 6.517 |
| COc1ccc(OC)c2c(C)cc(N(CCO)CCO)nc12 | -7.73 |
| Clc1cc(N2CCN(C3CCOCC3)CC2)nc2[nH]ccc12 | 109.8 |
| Cc1ccccc1CSc1nc(N)cc(N2CC[C@@H](O)C2)n1 | 2.755 |

| SMILES | Percent Effect [%] |
| --- | --- |
| Cc1cc(C(=O)N2CCCCC2C)ccc1NCCCO (stereo unspecified) | 3.863 |
| Cc1nnc(NC(=O)NCc2ccc(F)cc2)s1 | 93.84 |
| COCCC(=O)N1CCCC1c1nccnc1Nc1ncccn1 (stereo unspecified) | 132.2 |
| c1ccc(COC2CCN(c3cncc(-n4cccn4)n3)CC2)cc1 | 1.342 |
| CNc1c(NCc2ccco2)c(=O)c1=O | 113.6 |
| C1CCC(c2nnc3sc(C4CCCO4)nn23)C1 (stereo unspecified) | 107.8 |
| Cn1ccnc1COc1ccc(NC(=O)CCC2CCCO2)cc1 (stereo unspecified) | 7.737 |
| COc1cccc2cc(CNC(C)(C)C(=O)N3CCC(O)CC3)oc12 | -3.796 |
| Cn1ccc(CN2CCC3(CC2)CC(Nc2cnccn2)CO3)n1.O=C(O)C(F)(F)F (stereo unspecified) | 4.568 |
| CC(C)c1ccc(OCn2ccc(C(=O)N3CCCC3)n2)cc1 | -7.702 |
| Cn1nc(C2CC2)c2c1NC(=O)CC2c1ccc(CN2CCCCC2)s1 (stereo unspecified) | -3.758 |
| Cc1cc2c(=O)n3c(nc2s1)CCN(C(=O)c1cnn(C)c1C)CC3 | -11.91 |
| CCN(CC)S(=O)(=O)N1C[C@@H](c2ccccc2)[C@H]2[C@H]1CCCCCN2C | 163.4 |
| CN(Cc1ccncc1)C1CCC[C@@H]2CN(c3ncccn3)C[C@H]12 (stereo partly specified) | -7.905 |
| Oc1nc(N2CCOCC2)nc2c1CCN(Cc1cccnc1)CC2 | -6.583 |
| CS(=O)(=O)NC1CCCN(C(=O)Nc2cccnc2N2CCCC2)C1 (stereo unspecified) | 111.1 |
| CCO[C@@H]1C[C@H]2CN(Cc3ccc(C)o3)CCN2C1.O=C(O)C(F)(F)F.O=C(O)C(F)(F)F | -6.795 |
| CNc1nc(C(=O)NCc2cccnc2N(C)C2CCCCC2)cs1 | 1.168 |
| Cc1nc(C)n(CC2CCCCN2Cc2cscn2)n1 (stereo unspecified) | 10.69 |
| CC(C)c1nc2cc(NC(=O)Cn3ccccc3=O)ccc2o1 | 6.336 |
| CCCc1cc(C(=O)N[C@@H](CO)[C@@H](O)c2ccccc2)n(C)n1 | 130.2 |
| COc1cc(CNC(C)c2nnc3n2CCC3)cc(OC)c1 (stereo unspecified) | 10.34 |
| O=C1CN(CC2CC2)Cc2nc(NCc3ccccc3)sc21 | 59.83 |

| SMILES | Percent Effect [%] |
| --- | --- |
| CC(Nc1ccc(CC(=O)N(C)C)cc1)C(=O)N(C)CCC#N (stereo unspecified) | 3.748 |
| CCSc1ncc(-c2nccn2CCN(C)C)cn1 | -18.01 |
| O=S1(=O)COCCN1CCCOc1ccc(F)cc1 | 1.2 |
| CC(C)Cc1cc(C(=O)N2CC(OCc3ccccc3F)C2)n(C)n1 | 4.315 |
| Cc1nc(C(C)C)sc1CNC(=O)CCCN1CCCCC1 | -2.668 |
| COc1ccc(Cl)cc1NCC(=O)NCc1cccnc1OC | 108 |
| CC(C)c1nccn1CC(=O)Nc1ccnn1C(C)C(C)C (stereo unspecified) | 205.7 |
| CCOC(=O)N1CCC(C(=O)c2cc(F)ccc2F)CC1 | -8.485 |
| Cc1nc2c(c(NC(C)c3nnn[nH]3)n1)Cc1ccccc1OC2 (stereo unspecified) | 97.46 |
| Cc1cc(C(F)(F)F)cc(=O)n1CCCn1cnnn1 | -2.026 |
| CC(C)CC(NC(=O)c1ccc[nH]1)C(=O)N1CCC(CO)CC1 (stereo unspecified) | 4.263 |
| Cc1cc(C)nc(N2CCc3ccc(OC(F)F)cc3C2)n1 | 7.415 |
| Cc1ccc(N2CCCC3(COCCN(c4cnccn4)C3)C2)nn1 (stereo unspecified) | 122.4 |
| CC(C)C(C)N(C(=O)c1cc2c([nH]c1=O)CCCC2=O)C1CC1 (stereo unspecified) | -5.669 |
| Cc1ccn(-c2ccc(NCc3ccnc(N4CCCCC4)c3)nn2)n1 | 4.336 |
| COCC(C)(C#N)NC(=O)COc1ccccc1Br (stereo unspecified) | -5.931 |
| O=C(Cc1ccsc1)N1CCC2(CCCN(CC3CCOCC3)C2)C1 (stereo unspecified) | -0.5355 |
| CC(C)(O)CN1CCN(C(=O)COC2CCCC2)CC1 | -11.71 |
| Cc1nnc(NCCc2nc3ccc(F)cc3n2C)c(C#N)c1C | -11.69 |
| COC(=O)c1sccc1CN1CCN(C(=O)c2ccc(C)o2)CC1 | -11.02 |
| Cc1ccc2c(c1)CCCN2C(=O)c1cncc(Br)c1 | 3.118 |
| O=C(COCC1CCCO1)N1CCCN(Cc2ccccc2F)CC1 (stereo unspecified) | -31.39 |
| CN1CC(=O)N(c2ccccc2)CC12CCN(Cc1nccn1C)C2.O=C(O)C(F)(F)F.O=C(O)C(F)(F)F (stereo unspecified) | -13.15 |

| SMILES | Percent Effect [%] |
| --- | --- |
| CC(=O)NC[C@]1(O)CCN(C(=O)c2ccc3c(c2)CCC3)C[C@H]1O | 101.7 |
| Cc1cc(C)n(CCN2CCN(C(=O)c3cc4ccccc4o3)CC2)n1 | 9.033 |
| CN(CCS(=O)(=O)c1cc(Cl)ccc1Cl)CC(=O)Nc1ccc(F)cc1 | -4.797 |
| Cc1cc(S(=O)(=O)N2CC[C@@H](O)C2)c(Cl)cc1F | 1.456 |
| O=C(NC1CCCC1)N1CC[C@H]2[C@H]1CCN2c1nncs1.O=C(O)C(F)(F)F | 1.453 |
| COc1ccc(-c2cc(C[C@@H]3C[C@H](N(C)C)C3(C)C)no2)cc1 | 1.876 |
| COCCc1noc(CN2CC(n3nc(C)cc3C)C2)n1 | 87.49 |
| CN(CCc1ccccn1)[C@@H]1CCN(c2cc(C(N)=O)ccn2)C[C@H]1O | -0.6803 |
| CN(C)S(=O)(=O)N1CCCC(c2cccc(Cc3ccc(F)cc3)n2)C1 (stereo unspecified) | 101 |
| Cn1cc(N2CC3(CCN(Cc4cccs4)CC3)OCC2=O)cn1.O=C(O)C(F)(F)F | 13.04 |
| COc1cccc(CCNC(=O)CCS(=O)(=O)C2CCCC2)c1 | 1.804 |
| Cc1noc(C)c1CN1CCCC2(C1)CN(Cc1nccn1C)CCO2.O=C(O)C(F)(F)F.O=C(O)C(F)(F)F (stereo unspecified) | -4.465 |
| CN(C)Cc1ccnc(C2CCCN2Cc2ccc(F)cn2)n1 (stereo unspecified) | 110.9 |
| CN(C)Cc1ccnc(NS(=O)(=O)CCc2ccccc2)c1 | -12.88 |
| COCc1nc(CNC2CCC3(CCNCC3)CC2)no1 | -7.512 |
| COCCOc1ccnc(-c2noc([C@@H]3CCCN3CC3CC3)n2)c1 | -13.12 |
| CCc1oc(C(=O)NCCc2nc(C(=O)O)cs2)cc1CN1CCCC1 | 10.42 |
| O=C(Nc1ncn(Cc2cccc(Br)c2)n1)C1CCC1 | 6.264 |
| Cc1ccc(CN2CCOC3(COCCN(Cc4ccncc4)C3)C2)o1.O=C(O)C(F)(F)F.O=C(O)C(F)(F)F.O=C(O)C(F)(F)F (stereo unspecified) | -16.88 |
| COc1ccc(NC(=O)N2CCCC2c2ccco2)cc1OC (stereo unspecified) | 20.26 |
| CCN(C1CCS(=O)(=O)C1)S(=O)(=O)c1cccc2cc(C)cnc12 (stereo unspecified) | 2.36 |
| COC(=O)c1sc(C(F)(F)F)cc1OC | 102.8 |
| Cc1cc(C(=O)N2CCCC(C)C2)ccc1NCc1nc(C2CC2)no1 (stereo unspecified) | 111.9 |

| SMILES | Percent Effect [%] |
| --- | --- |
| O=c1c2cnc(N3CCCC3)nc2ccn1-c1cccc(F)c1 | -1.705 |
| CC(C)CC(=O)N1CCC2(CC1)OC(C(N)=O)Cn1ccnc12.O=C(O)C(F)(F)F (stereo unspecified) | 113.8 |
| Cc1nnc(NCc2ccccc2Cl)c(C#N)c1C | 4.284 |
| O=S(=O)(c1ccc2c(c1)OCCO2)N1CCC(OCc2ccccn2)C1 (stereo unspecified) | -6.121 |
| Cn1ccnc1C(=O)NC[C@H]1OC[C@@H]2CCN(S(C)(=O)=O)C[C@@H]21 | -43.59 |
| Cc1ccc(-n2ncc(C(=O)N(C)C3CCN(C)CC3)c2N)cc1C | 137.5 |
| O=C(O)c1ccnc(-c2ccnc(N3CCCCCC3)n2)c1 | -0.3436 |
| CNC(=O)[C@H]1CC[C@@H]2[C@@H](CCN2CCOCc2ccccc2)O1.O=C(O)C(F)(F)F | 2.484 |
| CN(CCOc1cccc(S(C)(=O)=O)c1)c1ccccc1 | 88.15 |
| CN(C)[C@@H]1CCN(c2ncc(F)cn2)[C@H]1Cc1ccccc1.O=C(O)C(F)(F)F.O=C(O)C(F)(F)F | 3.414 |
| Cc1ccc(CNCC2Cn3nncc3CO2)s1 (stereo unspecified) | 98.39 |
| CN(C)S(=O)(=O)N1CCC2(CC1)CC(OCC1CC1)CO2 (stereo unspecified) | -4.528 |
| Cc1ccc2cc(C(=O)N3CCN(S(C)(=O)=O)CC3)[nH]c2c1 | -2.597 |
| Br.Cc1cc(C)c(N(CC(O)CNCc2ccccc2)S(C)(=O)=O)c(C)c1 (stereo unspecified) | 104.6 |
| CC(C)Cc1cc(NC(=O)c2cccnc2)n(C)n1 | 95.88 |
| COC(=O)CCC(=O)N1CCC2(CN(Cc3ccc(Cl)cc3)C2)C1 | 100.4 |
| CC(C)c1nnc2n1CCN(C(=O)c1cccc(OCC(N)=O)c1)C2 | -10.94 |
| CCc1nc(C2CCCN2C(=O)Cc2cccs2)no1 (stereo unspecified) | 95.79 |
| Cc1cc(N2C[C@H](C3CC3)[C@@H](N)C2)nc(N2CCCCC2)n1 | 11.86 |
